A selection: hits, their analogues and other compounds. The true share with any hit is near 10%.
HP1b binding inh = HP1-beta chromodomain-methylated histone interaction inhibition; AID 540317; Potency, µM (top dose mostly 114 µM), for inactives: at the highest dose activity change, negative = inhibition, hits mostly inhibitors; 390,000 compounds, 0.56% hits; P83916; AlphaScreen HP1-beta / biotin-H3K9me3 peptide binding; note: potency is the fitted concentration of half-maximal effect; nearly all actives have a fitted effect of over 70% in size
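Compound inhibition of the preformed complex between 50 nM HP1-beta and 50 nM biotinylated H3K9me3 peptide was read by AlphaScreen. Buffer was PBS pH 7.4 with 0.01% Tween-20. Incubations ran 30 min at room temperature, with 10 ug/mL donor/acceptor beads.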
Six1-Eya2 blk = blocks human Six1 binding to Eya2; Q15475+O00167; AlphaScreen GST-Six1/His-Eya2 binding, biochemical; active compounds read low; activity change, % (no concentration beside the values); 360,000 compounds, 0.56% hits; AID 651725; in the data active = activity change below about -65%; inconclusive = mostly about -30% to -63%; note: % is set by controls: 0 for no effect and ±100 for the full control effect
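Compounds are tested against tagged Six1 and Eya2 proteins bridged by glutathione donor and nickel acceptor beads; after a one-hour incubation at 37 °C without light, AlphaScreen emission is recorded.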
CtBP-E1A inh = blocks the CtBP interaction with E1A. AlphaScreen GST-E1A/His-CtBP binding, 1536-well; active compounds read low. activity change, % (no concentration beside the values). 340,000 compounds, 0.49% hits; in the data active = activity change below about -65%; inconclusive = mostly about -30% to -63%; note: % is set by controls: 0 for no effect and ±100 for the full control effect
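AlphaScreen with 125 nM GST-E1A and 125 nM His-CtBP (5X stocks) in Tris pH 8.0, 300 mM NaCl, BSA, Tween 20, TCEP. Compounds preincubated 2 h at 37 deg C, then glutathione donor/nickel acceptor beads added for 1 h at 37 deg C in dark.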
G9a block = blocks human histone lysine methyltransferase G9a. Q96KQ7. G9a H3K9 monomethylation, AlphaScreen, 2 h. Potency, µM (series often up to 102 µM), without a hit: at the highest dose activity, negative = inhibition, most hits filed as inhibitors. 350,000 compounds, 8.8% hits. AID 504332; note: potency is the fitted concentration of half-maximal effect; % is set by controls: 0 for no effect and ±100 for the full control effect; nearly all actives have a fitted effect of over 75% in size
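Readings reflect AlphaScreen signal from monomethyl-H3K9 antibody detection. HMT at 20 nM; substrate b-H3K9 500 nM; cofactor SAM 20 uM; 2 h RT reaction; compounds tested as titrations in qHTS with 15 min preincubation.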
JMJD2A Tudor inh = inhibitors of human JMJD2A Tudor domain; O75164; AlphaScreen JMJD2A-Tudor / H3K4me3 peptide binding; Potency, µM (doses to about 114 µM), for the others: at the top dose activity change, negative = inhibition, usual class: inhibitors; 390,000 compounds, 4.4% hits; AID 504339; note: potency is the fitted concentration of half-maximal effect; % is set by controls: 0 for no effect and ±100 for the full control effect; nearly all actives have a fitted effect of over 50% in size
Target sequence (O75164 whole entry, looked up, the tested form may be a part): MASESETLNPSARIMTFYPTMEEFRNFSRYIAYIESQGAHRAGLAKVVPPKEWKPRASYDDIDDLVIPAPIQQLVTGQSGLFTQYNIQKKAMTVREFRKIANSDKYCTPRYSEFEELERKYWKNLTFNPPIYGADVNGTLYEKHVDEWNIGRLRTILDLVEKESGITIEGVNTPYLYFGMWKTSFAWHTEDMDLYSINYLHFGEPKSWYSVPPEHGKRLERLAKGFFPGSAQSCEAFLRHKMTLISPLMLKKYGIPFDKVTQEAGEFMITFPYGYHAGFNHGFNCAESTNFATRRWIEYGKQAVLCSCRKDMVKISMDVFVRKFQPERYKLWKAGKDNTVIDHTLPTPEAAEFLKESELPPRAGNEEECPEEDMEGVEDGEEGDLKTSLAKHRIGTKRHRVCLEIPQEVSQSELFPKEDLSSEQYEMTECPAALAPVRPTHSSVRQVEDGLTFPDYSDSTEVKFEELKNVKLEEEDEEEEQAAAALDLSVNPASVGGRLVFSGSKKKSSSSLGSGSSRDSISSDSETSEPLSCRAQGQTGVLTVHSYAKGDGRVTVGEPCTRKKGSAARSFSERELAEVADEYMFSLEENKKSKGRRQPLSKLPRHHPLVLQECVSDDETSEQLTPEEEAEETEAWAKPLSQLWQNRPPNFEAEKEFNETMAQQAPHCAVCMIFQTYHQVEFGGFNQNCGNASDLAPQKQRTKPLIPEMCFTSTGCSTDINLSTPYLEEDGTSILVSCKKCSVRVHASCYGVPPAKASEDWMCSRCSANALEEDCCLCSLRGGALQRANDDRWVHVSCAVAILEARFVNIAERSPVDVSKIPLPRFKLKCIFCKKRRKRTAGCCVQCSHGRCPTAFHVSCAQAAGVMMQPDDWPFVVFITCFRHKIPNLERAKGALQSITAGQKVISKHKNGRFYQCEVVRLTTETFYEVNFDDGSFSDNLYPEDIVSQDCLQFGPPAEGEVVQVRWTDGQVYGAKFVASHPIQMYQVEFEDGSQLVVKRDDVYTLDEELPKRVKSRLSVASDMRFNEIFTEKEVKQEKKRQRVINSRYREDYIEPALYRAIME
BAZ2B inh = blocks human BAZ2B | Potency, µM (series often up to 114 µM), without a hit: top-dose activity change, negative = inhibition, hits mostly inhibitors | AlphaScreen BAZ2B-H3K14Ac peptide displacement | AID 504333 | Q9UIF8 | 360,000 compounds, 4.4% hits; note: potency is the fitted concentration of half-maximal effect; % is set by controls: 0 for no effect and ±100 for the full control effect; nearly all actives have a fitted effect of over 60% in size
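AlphaScreen displacement of biotin-H3(5-23)K14Ac peptide (50 nM final) from BAZ2B (50 nM final) in PBS pH 7.4, 0.01% Tween-20; complex preformed 30 min RT, then compounds (top 110 uM) 30 min RT, beads 20 min dark.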
* hit, by the source's call; [ ] = remark or other dose. Unless noted, calls come from the whole dose curve; as a rule, active = well fitted inhibition curve with a large enough effect; inconclusive = small, poorly fitted or top-dose-only effect; inactive = no such curve, though single readings can be large or run the other way.

How did O=C(N/N=C/c1ccc(O)c([N+](=O)[O-])c1)C(O)(c1ccccc1)c1ccccc1 do in these assays?
HP1b binding inh: 13%; Six1-Eya2 blk: -6; CtBP-E1A inh: -3; JMJD2A Tudor inh: -19%; BAZ2B inh: 3%[57.1 µM]

How did NC(Cc1ccc(F)cc1)c1csc(Nc2cc(Oc3ccccc3)ncn2)n1 (stereo not drawn) do in these assays?
Six1-Eya2 blk: -19; CtBP-E1A inh: -26

Results for CCOC(=O)c1c(C)oc2c1c1c(c3ccccc32)OCN(Cc2cccnc2)C1 ?
HP1b binding inh: -10%; Six1-Eya2 blk: -7; CtBP-E1A inh: -8; G9a block: inconclusive; JMJD2A Tudor inh: inconclusive; BAZ2B inh: inconclusive

What do the screens show for `CCN1CCN(C(c2ccc(F)cc2)c2nnnn2Cc2ccc3c(c2)OCO3)CC1` (stereo not drawn)?
HP1b binding inh: 16%; Six1-Eya2 blk: 0; CtBP-E1A inh: -14; JMJD2A Tudor inh: -10%; BAZ2B inh: -10%

Results for NC(=O)CSc1ncc2c(n1)-c1ccccc1N(Cc1ccc(Cl)cc1)S2(=O)=O ?
HP1b binding inh: -7%; G9a block: 2%[59 µM]; JMJD2A Tudor inh: -19%; BAZ2B inh: 0%

Results for CCCN(Cc1cccs1)C(=O)Nc1cc(Cl)ccc1C ?
HP1b binding inh: 63%; G9a block: -11%[59 µM]; JMJD2A Tudor inh: -1%; BAZ2B inh: 0%

Results for COCCn1nnnc1C(c1ccc(OC)cc1OC)N1CCN(c2ccccc2F)CC1 (stereo not drawn) ?
HP1b binding inh: 21%; Six1-Eya2 blk: 3; CtBP-E1A inh: 5; G9a block: 56µM*; JMJD2A Tudor inh: -18%; BAZ2B inh: inconclusive

How did Cc1cc(C(=O)Nc2ccccc2N2CCOCC2)ccc1[N+](=O)[O-] do in these assays?
HP1b binding inh: -8%; Six1-Eya2 blk: 0; CtBP-E1A inh: 4; G9a block: 18%[59 µM]; JMJD2A Tudor inh: -25%; BAZ2B inh: -9%

Results for CCCNS(=O)(=O)c1ccc(CCC(=O)N2CCCCC2)cc1 ?
HP1b binding inh: inconclusive; Six1-Eya2 blk: 7; CtBP-E1A inh: 8; G9a block: 16%[12.7 µM]; JMJD2A Tudor inh: 20µM*; BAZ2B inh: -1%

What do the screens show for `CC(C)CC(=O)NC(=S)Nc1cccc(NC(=O)c2ccccc2Cl)c1`?
HP1b binding inh: 23%; Six1-Eya2 blk: -2; CtBP-E1A inh: -4; G9a block: 7.9µM*; JMJD2A Tudor inh: inconclusive; BAZ2B inh: -3%

How did CCN(CC)CCSc1nc2c([nH]1)c(=S)n(C)c(=O)n2C do in these assays?
HP1b binding inh: 24%; Six1-Eya2 blk: -3; CtBP-E1A inh: 0; JMJD2A Tudor inh: 18µM*

Results for Cc1cccc(C(=O)NC2CCN(C#N)CC2)c1 ?
JMJD2A Tudor inh: -12%

Results for COC(=O)C1=C(C)N(CCC2=CCCCC2)C(=O)C1 ?
HP1b binding inh: -5%; Six1-Eya2 blk: -2; CtBP-E1A inh: 1; G9a block: -2%[12.7 µM]; JMJD2A Tudor inh: 50µM*; BAZ2B inh: 8%

What do the screens show for `COc1ccc(NCc2ccc([N+](=O)[O-])s2)c(OC)c1`?
HP1b binding inh: 18µM*; Six1-Eya2 blk: -9; CtBP-E1A inh: -24; G9a block: 10µM*; JMJD2A Tudor inh: 40µM*; BAZ2B inh: 32µM*

What do the screens show for `CCOC(=O)c1c(S(=O)(=O)N2CCC(C(=O)N3CCN(c4ccc(F)cc4)CC3)CC2)c(C)n(C)c1C`?
HP1b binding inh: 4%; G9a block: 2%[59 µM]; JMJD2A Tudor inh: -22%; BAZ2B inh: -35%

Results for Cc1ccc(O)c(N)c1 ?
HP1b binding inh: 4%; Six1-Eya2 blk: 1; CtBP-E1A inh: -10; G9a block: 10%[0.501 µM]; JMJD2A Tudor inh: -32%; BAZ2B inh: -4%

What do the screens show for `Cc1nc(NCc2ccccc2)sc1C(=O)Nc1ccccc1`?
HP1b binding inh: 20%; Six1-Eya2 blk: 5; CtBP-E1A inh: -3; G9a block: 50µM*; JMJD2A Tudor inh: -23%; BAZ2B inh: inconclusive

How did COc1ccc(CCNC(=O)c2sc(=S)n(C)c2N)cc1 do in these assays?
HP1b binding inh: 52%; Six1-Eya2 blk: -3; CtBP-E1A inh: 2; G9a block: inconclusive; JMJD2A Tudor inh: -2%; BAZ2B inh: -6%

How did CCOC(=O)c1ccc(NC(=S)NNC(=O)COC)cc1 do in these assays?
HP1b binding inh: 13%; Six1-Eya2 blk: -6; CtBP-E1A inh: -1; G9a block: inconclusive; JMJD2A Tudor inh: -5%; BAZ2B inh: 44%

Results for Cn1c(-c2cccc(Br)c2)cnc1NCc1ccccc1O ?
HP1b binding inh: inconclusive; Six1-Eya2 blk: -14; CtBP-E1A inh: -23; JMJD2A Tudor inh: 20µM*; BAZ2B inh: 50µM*

What do the screens show for `COC(=O)c1ccc(NC(=O)Cc2coc3cc(C)ccc23)cc1`?
HP1b binding inh: 44%; G9a block: 8%[59 µM]; JMJD2A Tudor inh: -14%; BAZ2B inh: -10%

How did COc1ccc2nc(C)cc(N/N=C/c3cccc(OC)c3O)c2c1 do in these assays?
HP1b binding inh: inconclusive; Six1-Eya2 blk: inconclusive; CtBP-E1A inh: inconclusive; G9a block: 45µM*; JMJD2A Tudor inh: 50µM*; BAZ2B inh: 45µM*

What do the screens show for `CCN(CC)CCCN1C(=O)C(=O)/C(=C(/O)c2ccc3c(c2)OCCO3)C1c1ccco1` (stereo not drawn)?
HP1b binding inh: 21%; Six1-Eya2 blk: -2; CtBP-E1A inh: 12; G9a block: 50µM*; JMJD2A Tudor inh: -10%; BAZ2B inh: -24%

How did COc1cccc(OC)c1OCCNC(C)(C)C do in these assays?
HP1b binding inh: -11%; Six1-Eya2 blk: 2; CtBP-E1A inh: 3; JMJD2A Tudor inh: 8.9µM*; BAZ2B inh: 50µM*

How did CCCC(c1nnnn1CCc1ccccc1)N1CCN(C(=O)c2ccco2)CC1 (stereo not drawn) do in these assays?
HP1b binding inh: 44%; Six1-Eya2 blk: 2; CtBP-E1A inh: 6; G9a block: inconclusive; JMJD2A Tudor inh: -16%; BAZ2B inh: -34%

What do the screens show for `CN1c2ccccc2Sc2cc(N)ccc21`?
HP1b binding inh: inconclusive; Six1-Eya2 blk: -23; CtBP-E1A inh: inconclusive; G9a block: 1.1µM*; JMJD2A Tudor inh: 32µM*; BAZ2B inh: 28µM*

Results for C=CCNc1nc(C(=O)OCC(=O)c2ccc(F)cc2)cs1 ?
HP1b binding inh: -14%; Six1-Eya2 blk: -5; CtBP-E1A inh: -13; G9a block: -35%; JMJD2A Tudor inh: -31%; BAZ2B inh: inconclusive

Results for N#Cc1c(SCC(=O)Nc2nc3ccc(Br)cc3s2)sc2c(O)cc(=O)[nH]c12 ?
HP1b binding inh: 22µM*; Six1-Eya2 blk: -16; CtBP-E1A inh: -21; G9a block: 40µM*; JMJD2A Tudor inh: 25µM*; BAZ2B inh: 20µM*

Compound activity: PubChem BioAssay, National Center for Advancing Translational Sciences (NCATS)
